According to PubChem BioAssay (NCATS):
Values joined by “and” are separate entries in the source; they are usually repeats but may differ in a detail not shown here. Equal values may be shown once. Results filed as inconclusive are left out. More than one record can exist for a structure, and the calls need not agree. Active and inactive are the calls of the source. Unless noted, calls come from the whole dose curve; as a rule, active = well fitted curve in either direction with a large enough effect (not every such curve was filed as active); inconclusive = small, poorly fitted or top-dose-only effect, or another doubt; inactive = flat fitted curve, though single readings scatter. Residues, ends and D or L forms follow the SMILES beside them. *: point of attachment. Cbz = O=C(OCc1ccccc1)*

Tests used:
[1] = AP1 Signaling Pathway (AID 357); conditions: ME-180 (cervical carcinoma) AP-1-bla reporter, EGF-induced, beta-lactamase ratio, 5 h;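 note: ME-180 reporter cells stimulated with EGF at its EC50 level; % is set by controls: 0 for no effect and ±100 for the full control effect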
In short: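 AP-1-bla ME-180 cells, Opti-MEM + 0.5% dialyzed FBS, plated overnight 37 °C. Cpd titration + EC50 EGF, 5 h 37 °C. CCF4 2.5 h RT; ex 405, em 460/530 ratio → %activity, AC50.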

[2] = target: Cytochrome P450 1A2 (Homo sapiens) (UniProt P05177); experiment: p450-cyp1a2 (AID 410; calls by dose curve; note: potency is the fitted concentration of half-maximal effect;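 for activity change, negative = inhibition: -100% = full effect of reference inhibitor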)
Sequence of Cytochrome P450 1A2 (Homo sapiens) (P05177 whole entry, looked up): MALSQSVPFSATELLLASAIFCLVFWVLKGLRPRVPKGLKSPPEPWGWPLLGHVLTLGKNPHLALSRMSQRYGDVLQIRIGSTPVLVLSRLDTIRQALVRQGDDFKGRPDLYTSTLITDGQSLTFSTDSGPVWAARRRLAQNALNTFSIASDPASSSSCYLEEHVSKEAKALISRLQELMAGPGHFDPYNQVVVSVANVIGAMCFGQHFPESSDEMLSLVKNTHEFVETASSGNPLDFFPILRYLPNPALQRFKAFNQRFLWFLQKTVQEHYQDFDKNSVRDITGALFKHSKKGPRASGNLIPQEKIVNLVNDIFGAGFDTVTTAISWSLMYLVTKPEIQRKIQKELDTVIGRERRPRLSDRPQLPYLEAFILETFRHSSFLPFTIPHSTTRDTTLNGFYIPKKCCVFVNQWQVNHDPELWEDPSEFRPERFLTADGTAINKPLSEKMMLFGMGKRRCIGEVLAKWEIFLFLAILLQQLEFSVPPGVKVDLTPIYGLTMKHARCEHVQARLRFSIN
In short: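 20nM CYP1A2, 100uM Luciferin-ME (=Km), 100mM KPO4; cpd 10 min RT; +NADPH regen, 60 min RT; stop/detect 20 min; luminescence. Normalized to furafylline 57 uM = full inhibition.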

[3] = NFAT Signaling Pathway (AID 444); conditions: Jurkat NFAT-bla M1, carbachol, beta-lactamase ratio, 5 h;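 note: carbachol stimulus at about its EC50 of 1 µM final; % is set by controls: 0 for no effect and ±100 for the full control effect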
In short: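 Read-out: CCF4 FRET ratio (460 nm/530 nm) after 1 h RT dye loading, used for %activity and AC50 from titration series. Cells: Jurkat NFAT-β-lactamase/M1 line, treated with compound plus 1 uM carbachol for 5 h, 37 °C.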

[4] = Cell Viability - BJ (AID 421; calls by dose curve;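 note: potency is the fitted concentration of half-maximal effect; cells exposed to compound for 40 hours at 37 °C before readout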); conditions: BJ fibroblast viability, qHTS
In short: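 Quantitative HTS: ATP depletion in BJ cells after 40 hr compound exposure in complete culture medium, detected with CellTiter-Glo; AC50 from standard Hill fits.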

[5] = Cell Viability - Jurkat (AID 426;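 active = dose-dependent loss of cell ATP signal giving a full or clear fitted curve, ranked by lower potency value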;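 note: potency is the fitted concentration of half-maximal effect; cells exposed to compound for 40 hours at 37 °C before ATP read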); conditions: qHTS
From the text: NIH Chemical Genomics Center [NCGC]
NIH Molecular Libraries Screening Centers Network [MLSCN]
National Institutes of Environmental Health Sciences [NIEHS]
National Toxicology Program [NTP]
We have developed a 1536-well cell-based assay for quantitative high throughput screening (qHTS) against a number of cell lines to determine in vitro cytotoxicity of small molecules. This particular assay uses the Jurkat cell line (Clone E6-1) which is derived from the human T cell leukemia.
NCGC Assay Protocol Summary:
The CellTiter-Glo luminescent cell viability assay (Promega) is a homogeneous method to measure the number of viable cells in culture. The end point readout of this assay is based on quantitation of intracellular ATP, an indicator of metabolic activity, using the luciferase reaction. […]
Using the CellTiter-Glo luminescent cell viability assay, the amount of cellular ATP was measured in the Jurkat cell line with complete culture medium following compound treatment for 40 hours. […] Library compounds were measured for their ability to cause acute toxicity in the cell line, as reflected by a decrease in intracellular ATP levels, in a concentration-dependent manner. […] AC50 values were determined from concentration-response data modeled with the standard Hill equation. […]
7. Detection; Luminescence; Viewlux plate reader […]

[6] = Cell Viability - Hek293 (AID 427;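 active = compounds whose dose-response curve shows a full or clear partial loss of cell viability, called from curve shape rather than a numeric limit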;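 note: potency is the fitted concentration of half-maximal effect; cells exposed to compound for 40 hours at 37 °C before reading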); conditions: qHTS
In short: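 AC50 values derive from Hill-modelled concentration-response of ATP-based luminescence, normalized between DMSO-only and 100 uM tamoxifen controls. Cells were exposed in complete culture medium for 40 hr at 37 °C before detection.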

[7] = Cell Viability - HepG2 (AID 433; calls by dose curve;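 note: potency is the fitted concentration of half-maximal effect; potency for ATP loss meaning cytotoxicity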); conditions: qHTS
In short: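 HepG2 hepatocellular carcinoma cells (1500/well) were treated with compounds for 40 h at 37 °C in complete medium; intracellular ATP was read by CellTiter-Glo luminescence. Data were normalized to DMSO and 100 uM tamoxifen, and AC50 came from Hill fits.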

[8] = Cell Viability - MRC5 (AID 434; calls by dose curve;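 note: potency is the fitted concentration of half-maximal effect; potency reflects cytotoxicity seen as loss of intracellular ATP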); conditions: MRC5 lung fibroblast viability, qHTS
In short: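 AC50 values come from Hill-equation fits of intracellular ATP loss, measured by CellTiter-Glo luminescence. Normal lung fibroblasts (MRC5) had 40 hr compound treatment at 37 C, normalized between DMSO and 100 uM tamoxifen.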

[9] = Cell Viability - SK-N-SH (AID 435; calls by dose curve;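 note: potency is the fitted concentration of half-maximal effect; compound exposure lasted 40 h at 37 °C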); conditions: SK-N-SH neuroblastoma cell viability qHTS
In short: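 SK-N-SH human neuroblastoma cells (1500/well) were exposed to compounds in complete medium for 40 h at 37 °C, and intracellular ATP was then measured by CellTiter-Glo luminescence. AC50 was taken from Hill fits, normalized to DMSO and 100 uM tamoxifen.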

[10] = target: Lysosomal acid glucosylceramidase (Homo sapiens) (UniProt P04062); experiment: Glucocerebrosidase-p2 (AID 348; in the data active = potency below about 10 µM; note: potency is the fitted concentration of half-maximal effect); conditions: purified GBA, blue fluorogenic substrate, 40 min
Sequence of Lysosomal acid glucosylceramidase (Homo sapiens) (P04062 whole entry, looked up): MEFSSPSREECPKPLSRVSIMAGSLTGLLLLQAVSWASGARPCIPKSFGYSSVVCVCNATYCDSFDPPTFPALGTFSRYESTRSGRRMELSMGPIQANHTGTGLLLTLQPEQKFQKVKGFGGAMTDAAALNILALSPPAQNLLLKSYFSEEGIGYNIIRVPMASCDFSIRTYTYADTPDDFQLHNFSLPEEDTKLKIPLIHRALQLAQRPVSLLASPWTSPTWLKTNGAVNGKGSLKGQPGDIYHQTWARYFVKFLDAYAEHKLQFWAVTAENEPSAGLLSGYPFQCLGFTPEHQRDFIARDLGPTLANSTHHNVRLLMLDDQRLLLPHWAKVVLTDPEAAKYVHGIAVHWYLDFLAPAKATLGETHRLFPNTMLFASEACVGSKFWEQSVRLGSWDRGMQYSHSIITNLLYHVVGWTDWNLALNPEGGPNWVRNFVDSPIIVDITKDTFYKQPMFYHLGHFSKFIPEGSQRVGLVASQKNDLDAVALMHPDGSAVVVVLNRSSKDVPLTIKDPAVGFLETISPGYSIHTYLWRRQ
From the text: Beta-glucocerebrosidase catalyzes the hydrolysis of beta-glucocerebroside to glucose and ceramide. The inherited deficiency of beta-glucocerebrosidase results in Gaucher disease, which is characterized by a wide variety of symptoms including hepatosplenomegaly, anemia, thrombocytopenia, bony lesions and bone marrow infiltration with characteristic storage cells, known as Gaucher cells. There are also forms of the disorder affecting the central nervous system. Patients with the same genotypes can manifest with diverse clinical presentations and it is believed that improper folding and trafficking of beta-glucocerbrosidase may contribute to the phenotypes observed.
Low molecular weight molecules, acting as chaperones, may potentially restore trafficking of misfolded beta-glucocerebrosidase from the endoplasmic reticulum to the lysosomes, thereby enhancing functional lysosomal beta-glucocerebrosidase activity.
Using normal beta-glucocerebrosidase, an assay was developed to screen for small molecule inhibitors that could potentially act as molecular chaperones on the mutant forms [developed with NIH investigator Dr. Ellen Sidransky#s laboratory]. Two pro-fluorescent substrates were chosen for two screens against a small molecule library. […]
Blue fluorescence substrate assay: […]
Read the plate in Viewlux plate reader (Ex=365(10) and Em=440(10)).

[11] = at 38 µM (top of the series) unless noted

## N=C(N)c1ccc(OCCCCCOc2ccc(C(=N)N)cc2)cc1 (tested in a mixture with another compound)
[1]; [11]
  activity change, negative = inhibition: 5.08% (inactive)

## COc1cc(CC(=O)O)ccc1O
[1]; [11]
  activity change, negative = inhibition: 8.32% (inactive)
[2]
  Potency: inactive
[3]; [11]
  activity change, negative = inhibition: 6.22% (inactive)

## Cc1cccc(C(=O)NCN2CCN(c3ccccc3C#N)CC2)c1
[1]; [11]
  activity change, negative = inhibition: -12.1% (inactive)
[2]
  Potency: 15.8 µM (active) and 20 µM (active)
[3]; [11]
  activity change, negative = inhibition: -27.4% (inactive)

## CCCOC(=O)c1c(-c2ccccc2)nc(CC)c(C(=O)SCC)c1CCC
[1]; [11]
  activity change, negative = inhibition: 2.66% (inactive)
[2]
  Potency: 10 µM (active)

## Nc1ccc2c3c(cccc13)C(=O)NC2=O
[1]; [11]
  activity change, negative = inhibition: -5.58% (inactive)
[2]
  Potency: 1 µM (active)

## Nc1ncnc2c1c(-c1ccc(Oc3ccccc3)cc1)cn2C1CCCC1
[1]; [11]
  activity change, negative = inhibition: -103% (active)
[2]
  Potency: 15.8 µM (active)

## O=C(OCCN1CCOCC1)C1(c2ccccc2)CCCCC1
[1]; [11]
  activity change, negative = inhibition: -11.4% (inactive)
[2]
  Potency: 31.6 µM (active)

## O=C(O)c1cc2cc(F)ccc2[nH]1
[1]; at 17.2 µM (top of the series)
  activity change, negative = inhibition: 14.4% (inactive)
[1]; at 38 µM (top of the series)
  activity change, negative = inhibition: 0.264% (inactive)
[2]
  Potency: inactive
[3]; at 17.2 µM (top of the series)
  activity change, negative = inhibition: -6.32% (inactive)
[3]; at 38 µM (top of the series)
  activity change, negative = inhibition: -3.11% (inactive)

## COc1ccc(NC(=O)c2ccc(-c3ccc(-c4noc(C)n4)cc3C)cc2)cc1N1CCN(C)CC1
[1]; [11]
  activity change, negative = inhibition: -2.61% (inactive)
[2]
  Potency: inactive

## COc1ccc(C(=O)NCc2cccnc2)cc1C(=O)NCc1cccnc1
[1]; at 17.2 µM (top of the series)
  activity change, negative = inhibition: 9.58% (inactive)
[1]; at 38 µM (top of the series)
  activity change, negative = inhibition: 4.86% (inactive)
[3]; at 17.2 µM (top of the series)
  activity change, negative = inhibition: -4.93% (inactive)
[3]; at 38 µM (top of the series)
  activity change, negative = inhibition: -7.04% (inactive)

## O=[N+]([O-])c1cccc2cn[nH]c12
[1]; at 17.2 µM (top of the series)
  activity change, negative = inhibition: -15.6% (inactive)
[1]; at 38 µM (top of the series)
  activity change, negative = inhibition: 0.682% (inactive)
[2]
  Potency: 12.6 µM (active) and 2.51 µM (active)
[3]; at 17.2 µM (top of the series)
  activity change, negative = inhibition: -4.2% (inactive)
[3]; at 38 µM (top of the series)
  activity change, negative = inhibition: -7.34% (inactive)

## CNC(=O)c1cc2c(cn1)[nH]c1ccccc12
[1]; [11]
  activity change, negative = inhibition: 0.843% (inactive)
[2]
  Potency: 794 nM (active) and 50.1 nM (active)
[3]; [11]
  activity change, negative = inhibition: -1.62% (inactive)

## NC(=O)c1ccccc1
[1]; [11]
  activity change, negative = inhibition: -2.04% (inactive)
[2]
  Potency: inactive
[4]
  Potency: > 92 µM (inactive)
[5]
  Potency: > 92 µM (inactive)
[6]
  Potency: > 92 µM (inactive)
[7]
  Potency: > 92 µM (inactive)
[8]
  Potency: > 92 µM (inactive)
[9]
  Potency: > 92 µM (inactive)
[3]; [11]
  activity change, negative = inhibition: 20.6% (inactive)

## OC1(c2ccc(Cl)cc2)CCN(Cc2c[nH]c3ccccc23)CC1
[1]; [11]
  activity change, negative = inhibition: 6.53% (inactive)
[2]
  Potency: 15.8 µM (active) and 31.6 µM (active)
[3]; [11]
  activity change, negative = inhibition: 8.51% (inactive)

## NCCCNCCCCNCCCN
[1]; [11]
  activity change, negative = inhibition: 11.4% (inactive)
[2]
  Potency: inactive and 15.8 µM (active)

## O=C(O)/C(=C/c1c(C(=O)O)[nH]c2cc(Cl)cc(Cl)c12)c1ccccc1
[1]; [11]
  activity change, negative = inhibition: 1.71% (inactive)
[2]
  Potency: 12.6 µM (active)
[3]; [11]
  activity change, negative = inhibition: -3.51% (inactive)

## CC(=O)C(C)=O
[1]; [11]
  activity change, negative = inhibition: -3.27% (inactive)
[2]
  Potency: inactive
[4]
  Potency: > 92 µM (inactive)
[5]
  Potency: > 92 µM (inactive)
[6]
  Potency: > 92 µM (inactive)
[7]
  Potency: > 92 µM (inactive)
[8]
  Potency: > 92 µM (inactive)
[9]
  Potency: > 92 µM (inactive)
[3]; [11]
  activity change, negative = inhibition: 3.23% (inactive)

## CCn1c(=O)[nH]c2cc(Cl)c(Cl)cc21
[1]; [11]
  activity change, negative = inhibition: 0.191% (inactive)
[2]
  Potency: 1.26 µM (active) and 251 nM (active)
[3]; [11]
  activity change, negative = inhibition: -27.1% (inactive)

## N=C(N)c1ccccc1
[1]; [11]
  activity change, negative = inhibition: 10.4% (inactive)
[2]
  Potency: inactive
[3]; [11]
  activity change, negative = inhibition: -2.62% (inactive)

## O=c1[nH]c(=S)[nH]c(-c2ccccc2)c1Cc1c(O)ccc2ccccc12
[10]
  Potency: > 11.4 µM (inactive)
[1]; [11]
  activity change, negative = inhibition: -11.2% [at 7.69 µM] (inactive)
[2]
  Potency: 1 µM (active)
[3]; [11]
  activity change, negative = inhibition: 15.8% [at 7.69 µM] (inactive)

## CCCn1c(=O)c2[nH]c(C3CCCC3)nc2n(CCC)c1=O
[1]; at 17.2 µM (top of the series)
  activity change, negative = inhibition: -7.55% (inactive)
[1]; at 38 µM (top of the series)
  activity change, negative = inhibition: -12.1% (inactive)
[2]
  Potency: 1.26 µM (active) and 251 nM (active)
[3]; at 17.2 µM (top of the series)
  activity change, negative = inhibition: 11.5% (inactive)
[3]; at 38 µM (top of the series)
  activity change, negative = inhibition: -0.836% (inactive)

## CC(C)[C@H](NC(=O)OCc1ccccc1)C(=O)N[C@H](C=O)Cc1ccccc1 (Cbz-Val-Phe-aldehyde)
[1]; [11]
  activity change, negative = inhibition: -8.71% (inactive)
[2]
  Potency: inactive
[3]; [11]
  activity change, negative = inhibition: -9.23% (inactive)

## C=CC[C@H](N)C(=O)O
[1]; [11]
  activity change, negative = inhibition: 12.7% (inactive)
[2]
  Potency: inactive
[3]; [11]
  activity change, negative = inhibition: 2.66% (inactive)

## O=c1cc(-c2ccccc2)[nH]c2nc(Cl)ccc12
[1]; [11]
  activity change, negative = inhibition: -2.89% (inactive)
[2]
  Potency: 0.398 µM (active)
[3]; [11]
  activity change, negative = inhibition: -13% (inactive)

## CCCCCCCCCCCCCCSCC(=O)O
[1]; [11]
  activity change, negative = inhibition: -3.84% (inactive)
[2]
  Potency: inactive

## NCCCCN
[1]; [11]
  activity change, negative = inhibition: 15.3% (inactive)
[2]
  Potency: inactive
[3]; [11]
  activity change, negative = inhibition: -2.09% (inactive)

## Cc1ccc2c(c1)C(N1CCN(C)CC1)=Nc1cccnc1N2
[1]; [11]
  activity change, negative = inhibition: 22.6% (inactive)

## NC/C=C\C(=O)O
[1]; [11]
  activity change, negative = inhibition: 2.58% (inactive) and 1.13% (inactive)
[2]
  Potency: inactive
[3]; [11]
  activity change, negative = inhibition: 4.38% (inactive) and -3.77% (inactive)

## CCSC(=N)N
[1]; [11]
  activity change, negative = inhibition: -24.3% (inactive)
[2]
  Potency: inactive
[3]; [11]
  activity change, negative = inhibition: 1.19% (inactive)
